Shiga toxin inh: A qHTS for Small Molecule Inhibitors of Shiga Toxin; inhibition, % at 38.7 µM; actives 9.2% (n = 290,000); Vero cells, Shiga toxin protein synthesis inhibition reporter; in the data active means inhibition mostly above about 28%, no sharp cut-off; inactive means mostly below about 43%; further: 0% is about no effect
FMDV antiviral: High Throughput Screening for Foot and Mouth Disease Virus Antivirals. FMDV antiviral cell-based qHTS. Potency, µM (doses to about 57.9 µM), for inactives: at the top dose activity change, negative = inhibition, actives largely listed as inhibitors. actives 1.2% (n = 410,000); calls by dose curve; tested in HEK293T cells; further: read-out not given here; potency means the concentration at half of the fitted maximal effect; on the % scale 0 is the no-effect control and ±100 the full control effect; nearly all actives have a fitted effect of over 45% in size
Lassa entry inh: qHTS for Inhibitors of binding or entry into cells for Lassa Virus; Lassa virus pseudotype entry inhibition, cell reporter; Potency, µM (highest dose often 37.9 µM), inactives show at the top dose activity change, negative = inhibition, hits mostly inhibitors; actives 1.2% (n = 300,000); AID 540256, 2011; calls by dose curve; tested in HEK293 cells; further: potency means the concentration at half of the fitted maximal effect; on the % scale 0 is the no-effect control and ±100 the full control effect; nearly all actives have a fitted effect of over 50% in size
MARV entry inh: qHTS for inhibitors of binding or entry into cells for Marburg Virus. Marburg virus pseudotyped entry inhibition, cell reporter. Potency, µM (titrated, usually from 37.8 µM), for the others: at the highest dose activity change, negative = inhibition, hits mostly inhibitors. actives 1.8% (n = 300,000). AID 540276, 2011; calls by dose curve; tested in HEK293 cells; further: potency means the concentration at half of the fitted maximal effect; on the % scale 0 is the no-effect control and ±100 the full control effect
HCV inhibitor: qHTS Assay for Inhibitors of Hepatitis C Virus (HCV); actives 3.4% (n = 340,000); Huh7.5.1 HCVcc-Cre infection, luciferase reporter, 44 h; Potency, µM (titrated, usually from 41.8 µM), for the others: top-dose activity change, negative = inhibition, actives largely listed as inhibitors; active means well fitted inhibition curve with a large enough effect; inconclusive means small, poorly fitted or top-dose-only effect, or another doubt; inactive means no such curve, though single readings can be large or run the other way; further: potency means the concentration at half of the fitted maximal effect; on the % scale 0 is the no-effect control and ±100 the full control effect
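1,000 cells/well; 4 h culture; + compound; + HCVcc-Cre (~0.5 moi); 44 h; luciferase substrate, RT 15 min; read 15 sec.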
Cycloheximide cs: Cycloheximide Counterscreen for Small Molecule Inhibitors of Shiga Toxin | cell reporter, cycloheximide protein synthesis inhibition counterscreen | max response, % | actives 12% (n = 300,000); in the data active means max response mostly above about 13%, no sharp cut-off; inactive means mostly below about 14%; further: read at 38.3 µM for the half of the compounds with a filed dose; 0% is about no effect
* hit, by the source's call; ? = inconclusive; . = no result shown; + = active, no number; ! = not confirmed by another sample; [ ] = dose if it differs, or a comment. Sampled rows, rich in hits. Any-hit rate of the full collection: about 13%.

SMILES | Shiga toxin inh | FMDV antiviral | Lassa entry inh | MARV entry inh | HCV inhibitor | Cycloheximide cs
Cc1ccc(CC(=O)N/N=C/c2ccc3c(c2)OCO3)cc1 | 42.9* | 70.8% | -13.7% | ? | -26.0% | 25.8*
O=C(Nc1ccc(Cl)cc1N1CCOCC1)C1CCCCC1 | -6.1 | 0.0% | -0.9%[46.1 µM] | 4.7%[46.1 µM] | 3.5% | 2.9
CCOc1ccccc1C(=O)Nc1ccccc1C(N)=O | 27.4 | 0.3% | -0.5% | -24.0% | 4.0% | 8.8
CCn1c(CNC(=O)c2ccccc2F)cc2cc(C)ccc21 | 13.5 | 32.3% | 6.2% | 14.1% | -12.6% | 14.5*
CCCCCCCCCCCCCCCCOC[C@H](COP(=O)([O-])OCC[N+](C)(C)C)OC(C)=O | . | -3.8%[6.7 µM] | . | . | . | .
COC(=O)CSc1nnc2cc(C)c3ccccc3n12 | -4.3 | -12.2% | -0.4% | -1.9%[46.1 µM] | -25.3% | 7.6
COc1ccc(CN(C)CC(=O)Nc2ccccc2-c2ccccc2)c(OC)c1 | -1.8 | ? | ? | ? | ? | 10.9
Cc1ccc(Cl)cc1N1CCN(C(=O)c2cc3c(=O)[nH]c4ccccc4c3n2C)CC1 | 14.2 | 7.94µM* | ? | 5.62µM*! | 8.91µM*! | -2.4
O=C(Nc1ccc2c(c1)OCCO2)c1cnc2n(c1=O)CCS2 | 18.4 | 21.4% | 4.8% | ? | 2.5% | 30.1*
CC1(c2nnc(-c3cccc(Cl)c3)o2)CC(c2cccnc2)=NO1 (stereo unspecified) | . | -5.4% | . | . | 0.4% | .
Cc1ccc2nc(N3CCC(C(=O)N4CCC5(CC4)OCCO5)CC3)sc2c1 | 79.3* | -14.5% | -24.6% | 7.94µM* | ? | 40.1*
Oc1ccc(/C=N/N=C/c2ccc(O)cc2)cc1 | 115.1* | 12.0% | 19.0%[46.1 µM] | ? | 1.8% | 50.0*
O=C(Nc1ccccc1)Nc1ccccc1 | 92.9* | 63.5% | . | . | ? | 48.1*
O=C1/C(=C/c2ccncc2)N=C2CCCCCN12 | -5.8 | 2.8% | . | . | 11.1% | 11.4
CC(=O)C1=C(O)C(=O)N(CCC(=O)O)C1c1ccccc1[N+](=O)[O-] (stereo unspecified) | -8.0 | -7.6% | 2.3%[46.1 µM] | 6.3%[46.1 µM] | 18.4% | 17.4
O=C(c1cc2ccccc2o1)N(Cc1ccco1)Cc1cccs1 | . | -14.6% | -10.2% | -3.9% | 6.5% | .
O=C(Nc1ccccc1)N1CCN(c2nc(-c3ccccc3)ns2)CC1 | 44.4 | ? | 4.9% | 3.3% | 1.78µM* | 9.6
NC(=S)N/N=C/c1ccccc1OCCSc1ccc(Cl)cc1 | 13.3 | 35.5µM* | 3.66µM* | ? | ? | 4.6
CN(C)S(=O)(=O)c1ccc(Cl)c(NC(=O)COC(=O)/C=C/c2cnc3ccccc3n2)c1 | 35.9 | 17.2% | . | . | 10.4% | 10.9
CCc1ccc(S(=O)(=O)NCCOc2cccc3cccnc23)cc1 | -2.2 | -12.8% | -17.3%[46.1 µM] | -5.3%[46.1 µM] | -9.5% | 12.1
COCCCNC(=O)CC[C@H]1O[C@@H](n2cnc3c(NC(=O)c4ccccc4)ncnc32)[C@H](O)[C@@H]1O | . | -9.1% | . | . | . | .
Cc1cccc(NC(=O)CSc2nc3ccc(NC(=O)c4ccco4)cc3s2)c1 | . | 25.1µM* | -6.9%[46.1 µM] | ? | . | .
Cc1cc(/C=C(\C#N)C(=O)N2CCCCC2)cc(C)c1O | 50.7* | 32.3% | ? | ? | -22.5% | 17.3
CCOC(=O)Nc1nnc(-c2cccc(OC)c2)s1 | 23.3 | 40.2% | -7.4% | 16.6% | -3.0% | 14.9*
Cc1c(Cl)cccc1NC(=S)NCCc1ccccn1 | -14.3 | -4.5% | -28.4% | 2.2%[14.2 µM] | -9.2% | -0.3
SMILES | Shiga toxin inh | FMDV antiviral | Lassa entry inh | MARV entry inh | HCV inhibitor | Cycloheximide cs
NS(=O)(=O)OCC1CCCCC1 | -4.0 | -7.3% | . | . | 25.0% | -2.9
C/C(CC(=O)Nc1ccc(C)c(Cl)c1)=N\NC(=O)Cc1cccs1 | 25.8 | 9.3% | 3.1%[46.1 µM] | 17.5%[46.1 µM] | 16.0% | 17.1*
O=C(Nc1oc2ccccc2c(=O)c1-c1ccc2c(c1)OCO2)c1ccco1 | . | 19.1% | . | . | . | .
COc1ccc(/C=C(\C#N)c2nc3ccccc3[nH]2)cc1O | 28.9* | 7.5% | -3.7%[46.1 µM] | ? | ? | 19.1*
COC(=O)c1sc2nc(C)nc(SCC(=O)Nc3sccc3C(N)=O)c2c1C | . | ? | . | . | 11.2µM* | .
O=C1OC(c2ccccc2)=NC12CC2c1ccc(Cl)cc1 (stereo unspecified) | 8.1 | 28.2µM* | ? | ? | 6.3% | 0.1
Cc1nnc(NC(=O)c2sc3nc(-c4cccs4)cc(C(F)(F)F)c3c2N)s1 | 57.4* | ? | -20.8% | ? | ? | 41.5*
COc1ccccc1NC(=O)CN1C(=O)CSC(C)C1=O (stereo unspecified) | -4.7 | 0.6% | 1.8% | -27.0% | -0.6% | -1.5
COc1ccc(OC)c(NC(=O)c2csc(Cl)c2OC)c1 | 13.8 | 6.5% | . | . | ? | 21.4*
O=C(NCc1ccco1)c1csc2c1CCCCC2 | 19.3 | . | 7.9% | 16.4% | 14.1% | 22.1*
O=S(=O)(c1ccc(Cl)c(C(F)(F)F)c1)N1CCN(CC(O)COCC2CCCO2)CC1 (stereo unspecified) | -9.1 | -5.8% | -7.5% | 2.2% | 14.1% | 32.4*
COc1cc(C2C=C(C34CC5CC(CC(C5)C3)C4)NC(=S)N2)cc(OC)c1OC (stereo unspecified) | -9.2 | -1.9% | ? | ? | -25.0% | 2.4
N#Cc1nc(-c2ccco2)oc1NCCCN1CCOCC1 | 47.2 | 12.1% | 1.0% | 6.0% | 5.7% | -1.5
CCc1ccc(-c2csc(NC(=O)C3CC(=O)N(c4ccc5c(c4)OCCO5)C3)n2)cc1 (stereo unspecified) | + | ? | ? | ? | 11.2µM* | 13.6*
COc1ccc(NC(=O)C2CCCN(S(=O)(=O)c3cnc[nH]3)C2)cc1 (stereo unspecified) | 11.2 | -14.6% | . | . | -0.2% | -4.6
O=C(Cn1nnc(-c2ccccc2)n1)NCc1cccs1 | 10.7 | -14.9% | 9.9% | 29.7% | -0.2% | 5.0
COc1cc2c(cc1OC)C(C)N(C(=O)C(NC(=O)c1ccccc1)C(C)C)CC2 (stereo unspecified) | -5.6 | -9.6% | -29.8% | 0.5%[46.1 µM] | ? | -2.5
CC(=O)Nc1ccc(C(=O)OCc2ccccc2Cl)cc1 | 63.6* | 88.3% | . | . | -12.4% | 42.2*
CC1=C(c2ccc(Cl)cc2)S(=O)(=O)N=C1N1CCN(c2cccc(C)c2)C(C)C1 (stereo unspecified) | . | ? | -28.2%[46.1 µM] | -8.6%[46.1 µM] | . | .
COc1cc2nc(CN3CC=C(c4ccccc4)CC3)[nH]c(=O)c2cc1OC | . | -11.2% | ? | 15.9%[46.1 µM] | 3.55µM* | .
COc1cc(C2N(Cc3ccccc3)CCN2Cc2ccccc2)ccc1OC(C)=O | -11.4 | 0.9% | . | . | 0.2% | 1.0
